From PubChem BioAssay (NCATS)
Results filed as inconclusive are left out. Active and inactive are the calls of the source. Unless noted, the call rests on the fitted dose curve; in most records, active means well fitted curve in the direction sought with a large enough effect; inconclusive means small, poorly fitted or top-dose-only effect, or another doubt; inactive means no such curve, though single readings can be large; an effect the other way counts as inactive or inconclusive.

Key:
[1] = molecular target: ATP-dependent 6-phosphofructokinase (Trypanosoma brucei brucei) (UniProt O15648); assay: qHTS Assay to Find Inhibitors of T. brucei phosphofructokinase: hit validation (AID 492961);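 further: luminescence reports ADP formed as PFK phosphorylates fructose-6-phosphate with ATP; on the % scale 0 is the no-effect control and ±100 the full control effect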
Procedure, shortened: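 Reaction: 0.1 M triethanolamine pH 8.0, 5 mM MgCl2, F6P 0.5 mM, ATP 0.1 mM, PFK 1.25 nM, 45 min RT. Read-out: ADP-Glo luminescence. Analysis: concentration-response fits, classed by r2 and efficacy.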

[2] = molecular target: Ubiquitin carboxyl-terminal hydrolase 1 (Homo sapiens) (UniProt O94782); assay: Inhibitors of USP1/UAF1: Pilot qHTS (AID 504865);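 further: rhodamine fluorescence freed from ubiquitin-rhodamine substrate followed over time; top concentration of the series differs between compounds; on the % scale 0 is the no-effect control and ±100 the full control effect; nearly all actives have a fitted effect of over 35% in size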
Procedure, shortened: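 1nM USP1/UAF1 + cpd, 15 min RT; start w/ Ub-Rho 150nM final; kinetic FL 480/540 nm, 6 reads q60 s. Buffer 50mM HEPES pH 7.8, 0.5mM EDTA, 1mM TCEP, 0.01% Tween-20, 0.1 mg/ml BSA.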

[3] = molecular target: Luciferin 4-monooxygenase (Photinus pyralis) (UniProt P08659); assay: Biochemical firefly luciferase enzyme assay for NPC (AID 624030);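 further: purified P. pyralis luciferase at 10 nM with luciferin and ATP substrate; 0% = DMSO and -100% = full luciferase inhibition by PTC124 control; nearly all actives have a fitted effect of over 70% in size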
Procedure, shortened: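 Counter-screen for direct inhibition of the luciferase enzyme by approved-drug library compounds, run at 10 nM enzyme in 50 mM Tris acetate (final). Luminescence was read within 5 min of enzyme-buffer addition and normalized to PTC124 versus DMSO (0%).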

[4] = S16 Schwann cell viability assay (CellTiter-Glo assay) (AID 624031);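 further: native untransfected S16 rat Schwann cells; cellular ATP luminescence as a viability measure; plate controls were DMSO-treated cells for no effect and cell-free wells for full effect; nearly all actives have a fitted effect of over 70% in size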
Procedure, shortened: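 Following overnight culture in 10% FBS DMEM, parental S16 rat Schwann cells are dosed for 24 h at 37 °C. Viability is read as CellTiter-Glo luminescence and expressed as % activity relative to DMSO (0%) and no-cell wells.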

[5] = Primary qHTS for inhibitors of SARS-S pseudo-typed particle cell entry (AID 1479145; calls by dose curve; further: on the % scale 0 is the no-effect control and ±100 the full control effect; nearly all actives have a fitted effect of over 45% in size); conditions: outcome: dose series up to 57.1 µM unless noted
[6] = Primary qHTS for Huh7 cytotoxicity: counterscreen for inhibitors of MERS-S pseudotyped particle cell entry (AID 1479147; calls by dose curve; further: on the % scale 0 is the no-effect control and ±100 the full control effect); conditions: outcome: dose series up to 57.1 µM unless noted
[7] = Primary qHTS for inhibitors of MERS-S pseudo-typed particle cell entry (AID 1479149; calls by dose curve; further: nearly all actives have a fitted effect of over 60% in size); conditions: outcome: dose series up to 57.1 µM unless noted
[8] = Primary qHTS for Vero E6 cytotoxicity: counterscreen for inhibitors of SARS-S pseudo-typed particle cell entry (AID 1479150; calls by dose curve); conditions: outcome: dose series up to 57.1 µM unless noted
[9] = molecular target: Cytochrome P450 2D6 (Homo sapiens) (UniProt P10635); assay: Cytochrome P450 family 2 subfamily D member 6 (CYP2D6) small molecule antagonists: luciferase biochemical (cell-free) qHTS assay (AID 1645840; active means well fitted curve in the direction sought with a large enough effect in the repeat runs; an effect the other way counts as inactive or inconclusive; further: on the % scale 0 is the no-effect control and ±100 the full control effect; nearly all actives have a fitted effect of over 55% in size)
Procedure, shortened: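 P450-Glo CYP2D6 system: proluciferin substrate converted by enzyme to luciferin, read by luminescence proportional to activity. Enzyme-substrate mix with compound 10 min at room temperature, then NADPH regeneration 1 h before detection reagent.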

[10] = Cytotoxicity counterscreen for inhibitors of SARS-CoV-2 cell entry (AID 1645845; calls by dose curve; further: nearly all actives have a fitted effect of over 50% in size); conditions: outcome: dose series up to 57.1 µM unless noted
Procedure, shortened: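 After a 15 min room-temperature ATPLite 1step step, luminescence reflected ATP remaining in HEK293-ACE2 cells exposed to compound for 1 h plus 48 h at 37 C, with percent activity set by cell and no-cell controls.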

[11] = molecular target: Glutathione peroxidase 1 (Homo sapiens) (UniProt P07203); assay: Primary qHTS Assay for Inhibitors of Recombinant Selenoprotein Glutathione Peroxidase 1 (GPX1) (AID 1845191); further: on the % scale 0 is the no-effect control and ±100 the full control effect; nearly all actives have a fitted effect of over 65% in size
Procedure, shortened: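 GPX1 10 nM, GR 100 nM, GSH 1 mM, NADPH 0.5 mM, CHP 0.5 mM (final). 30-min cpd preincubation, RT. Ex340/Em450 read t=0, t=15 min.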

[12] = qHTS profiling for inhibitors of Plasmodium falciparum proliferation (AID 504749);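 further: 0% = DMSO vehicle and full inhibition = artemisinin control; nearly all actives have a fitted effect of over 60% in size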; conditions: P. falciparum in erythrocytes, SYBR Green DNA, 72 h, at 28.7 µM (top of the series)
Procedure, shortened: (§1)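 Quantitative HTS: compounds pinned into medium, infected erythrocytes added (0.3% parasitemia, 2.5% hematocrit), 72 h culture at 37 C under 5% CO2. Saponin/Triton lysis with SYBR Green I, overnight RT, then fluorescence read.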

3D7 = assay: as above; conditions: P. falciparum in erythrocytes, SYBR Green DNA, 72 h; series mostly up to 28.7 µM
Procedure, shortened: as §1

7G8 = assay: as above; conditions: P. falciparum in erythrocytes, SYBR Green DNA, 72 h; series mostly up to 12.8 µM
Procedure, shortened: as §1

AA1029 = assay: as above; conditions: P. falciparum in erythrocytes, SYBR Green DNA, 72 h; series mostly up to 28.7 µM
Procedure, shortened: as §1

AS120 = assay: as above; conditions: P. falciparum in erythrocytes, SYBR Green DNA, 72 h; series mostly up to 28.7 µM
Procedure, shortened: as §1

ATS189 = assay: as above; conditions: P. falciparum in erythrocytes, SYBR Green DNA, 72 h; series mostly up to 28.7 µM
Procedure, shortened: as §1

ATS95 = assay: as above; conditions: P. falciparum in erythrocytes, SYBR Green DNA, 72 h; series mostly up to 28.7 µM
Procedure, shortened: as §1

C2A = assay: as above; conditions: P. falciparum in erythrocytes, SYBR Green DNA, 72 h; series mostly up to 28.7 µM
Procedure, shortened: as §1

CP185 = assay: as above; conditions: P. falciparum in erythrocytes, SYBR Green DNA, 72 h; series mostly up to 28.7 µM
Procedure, shortened: as §1

CP191 = assay: as above; conditions: P. falciparum in erythrocytes, SYBR Green DNA, 72 h; series mostly up to 28.7 µM
Procedure, shortened: as §1

CP192 = assay: as above; conditions: P. falciparum in erythrocytes, SYBR Green DNA, 72 h; series mostly up to 28.7 µM
Procedure, shortened: as §1

CP194 = assay: as above; conditions: P. falciparum in erythrocytes, SYBR Green DNA, 72 h; series mostly up to 28.7 µM
Procedure, shortened: as §1

CP201 = assay: as above; conditions: P. falciparum in erythrocytes, SYBR Green DNA, 72 h; series mostly up to 28.7 µM
Procedure, shortened: as §1

CP203 = assay: as above; conditions: P. falciparum in erythrocytes, SYBR Green DNA, 72 h; series mostly up to 28.7 µM
Procedure, shortened: as §1

CP211 = assay: as above; conditions: P. falciparum in erythrocytes, SYBR Green DNA, 72 h; series mostly up to 28.7 µM
Procedure, shortened: as §1

CP215 = assay: as above; conditions: P. falciparum in erythrocytes, SYBR Green DNA, 72 h; series mostly up to 28.7 µM
Procedure, shortened: as §1

CP217 = assay: as above; conditions: P. falciparum in erythrocytes, SYBR Green DNA, 72 h; series mostly up to 28.7 µM
Procedure, shortened: as §1

CP237 = assay: as above; conditions: P. falciparum in erythrocytes, SYBR Green DNA, 72 h; series mostly up to 28.7 µM
Procedure, shortened: as §1

CP238 = assay: as above; conditions: P. falciparum in erythrocytes, SYBR Green DNA, 72 h; series mostly up to 28.7 µM
Procedure, shortened: as §1

CP247 = assay: as above; conditions: P. falciparum in erythrocytes, SYBR Green DNA, 72 h; series mostly up to 28.7 µM
Procedure, shortened: as §1

CP250 = assay: as above; conditions: P. falciparum in erythrocytes, SYBR Green DNA, 72 h; series mostly up to 12.8 µM
Procedure, shortened: as §1

CP252 = assay: as above; conditions: P. falciparum in erythrocytes, SYBR Green DNA, 72 h; series mostly up to 12.8 µM
Procedure, shortened: as §1

CP256 = assay: as above; conditions: P. falciparum in erythrocytes, SYBR Green DNA, 72 h; series mostly up to 28.7 µM
Procedure, shortened: as §1

Chain of Ubiquitin carboxyl-terminal hydrolase 1 (Homo sapiens) (O94782 whole entry, looked up): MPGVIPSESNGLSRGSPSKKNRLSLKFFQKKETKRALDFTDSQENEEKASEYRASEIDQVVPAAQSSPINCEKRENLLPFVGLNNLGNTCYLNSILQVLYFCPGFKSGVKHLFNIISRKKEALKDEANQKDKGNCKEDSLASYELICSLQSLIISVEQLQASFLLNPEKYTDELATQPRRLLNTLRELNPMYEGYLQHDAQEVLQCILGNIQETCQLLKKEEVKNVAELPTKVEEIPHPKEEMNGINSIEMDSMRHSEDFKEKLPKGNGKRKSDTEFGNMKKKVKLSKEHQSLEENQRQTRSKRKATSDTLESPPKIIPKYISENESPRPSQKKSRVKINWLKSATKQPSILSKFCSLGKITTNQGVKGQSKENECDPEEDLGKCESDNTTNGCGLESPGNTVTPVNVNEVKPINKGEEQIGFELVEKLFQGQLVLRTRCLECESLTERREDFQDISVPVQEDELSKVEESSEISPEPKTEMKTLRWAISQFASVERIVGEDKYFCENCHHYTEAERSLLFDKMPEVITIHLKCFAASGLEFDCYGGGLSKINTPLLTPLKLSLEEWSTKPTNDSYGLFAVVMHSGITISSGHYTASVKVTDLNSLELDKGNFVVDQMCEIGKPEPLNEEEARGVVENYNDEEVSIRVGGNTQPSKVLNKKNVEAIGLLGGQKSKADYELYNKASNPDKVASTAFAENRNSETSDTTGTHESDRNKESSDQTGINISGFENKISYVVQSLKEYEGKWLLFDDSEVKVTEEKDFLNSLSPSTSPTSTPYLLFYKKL
Chain of Glutathione peroxidase 1 (Homo sapiens) (P07203 whole entry, looked up): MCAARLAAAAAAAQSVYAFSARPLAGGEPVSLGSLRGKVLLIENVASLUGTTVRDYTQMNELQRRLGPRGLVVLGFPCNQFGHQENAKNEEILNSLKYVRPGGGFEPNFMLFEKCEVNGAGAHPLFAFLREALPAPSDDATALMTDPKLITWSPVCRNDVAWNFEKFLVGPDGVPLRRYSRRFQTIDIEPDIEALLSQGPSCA
Chain of Luciferin 4-monooxygenase (Photinus pyralis) (P08659 whole entry, looked up): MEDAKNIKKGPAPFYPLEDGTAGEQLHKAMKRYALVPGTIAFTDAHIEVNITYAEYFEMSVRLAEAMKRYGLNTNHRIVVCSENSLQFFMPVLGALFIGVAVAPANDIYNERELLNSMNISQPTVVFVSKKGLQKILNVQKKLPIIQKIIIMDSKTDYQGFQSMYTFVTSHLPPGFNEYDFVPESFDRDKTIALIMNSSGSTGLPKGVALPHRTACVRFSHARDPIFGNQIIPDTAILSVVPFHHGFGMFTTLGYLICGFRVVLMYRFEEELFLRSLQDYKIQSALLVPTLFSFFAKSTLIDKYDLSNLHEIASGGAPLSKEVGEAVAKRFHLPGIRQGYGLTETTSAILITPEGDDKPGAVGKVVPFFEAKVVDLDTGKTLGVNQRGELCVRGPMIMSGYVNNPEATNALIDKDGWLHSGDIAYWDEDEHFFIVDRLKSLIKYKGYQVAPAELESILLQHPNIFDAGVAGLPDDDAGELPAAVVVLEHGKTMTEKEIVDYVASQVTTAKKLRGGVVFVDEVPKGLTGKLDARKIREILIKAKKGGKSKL
Chain of ATP-dependent 6-phosphofructokinase (Trypanosoma brucei brucei) (O15648 whole entry, looked up): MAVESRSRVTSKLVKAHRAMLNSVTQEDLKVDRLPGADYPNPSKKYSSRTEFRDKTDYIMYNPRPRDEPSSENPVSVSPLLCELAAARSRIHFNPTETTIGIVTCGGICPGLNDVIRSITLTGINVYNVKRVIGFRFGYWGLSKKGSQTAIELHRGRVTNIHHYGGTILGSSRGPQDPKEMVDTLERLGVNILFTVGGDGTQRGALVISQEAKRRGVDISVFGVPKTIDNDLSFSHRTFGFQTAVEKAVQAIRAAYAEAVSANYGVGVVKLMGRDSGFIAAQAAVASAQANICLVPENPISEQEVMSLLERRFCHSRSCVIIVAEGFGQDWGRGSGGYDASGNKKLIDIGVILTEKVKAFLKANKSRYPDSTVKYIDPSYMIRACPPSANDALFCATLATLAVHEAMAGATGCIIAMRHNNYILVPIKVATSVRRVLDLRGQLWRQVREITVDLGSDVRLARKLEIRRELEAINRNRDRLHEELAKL
Chain of Cytochrome P450 2D6 (Homo sapiens) (P10635 whole entry, looked up): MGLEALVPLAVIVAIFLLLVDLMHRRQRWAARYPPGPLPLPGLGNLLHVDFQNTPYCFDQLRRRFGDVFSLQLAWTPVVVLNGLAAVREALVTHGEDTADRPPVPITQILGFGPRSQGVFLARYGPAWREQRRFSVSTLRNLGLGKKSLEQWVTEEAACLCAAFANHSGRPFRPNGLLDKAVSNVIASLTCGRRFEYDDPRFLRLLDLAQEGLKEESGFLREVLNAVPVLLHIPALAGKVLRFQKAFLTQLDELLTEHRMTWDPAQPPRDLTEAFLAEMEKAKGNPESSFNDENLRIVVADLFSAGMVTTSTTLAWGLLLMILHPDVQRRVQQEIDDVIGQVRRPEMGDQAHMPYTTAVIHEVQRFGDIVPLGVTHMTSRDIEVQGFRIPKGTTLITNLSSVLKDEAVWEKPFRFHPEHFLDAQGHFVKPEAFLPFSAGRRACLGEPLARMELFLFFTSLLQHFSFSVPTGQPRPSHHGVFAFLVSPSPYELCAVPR

CNC(C)[C@@H](O)c1ccc(O)cc1 (stereo not given in full)
inactive: Potency [1] | Potency [2] | Potency [3] | Potency [4] | Potency [5] | Potency [6] | Potency [7] | Potency [8] | Potency [9] | Potency [10] | Potency [11] | activity, negative = inhibition ([12]; parasite line A) 1.09% | activity, negative = inhibition ([12]; parasite line B) 3.21% | Potency (3D7) | Potency (7G8) | Potency (AA1029) | Potency (AS120) | Potency (ATS189) | Potency (ATS95) | Potency (C2A) | Potency (CP185) | Potency (CP191) | Potency (CP192) | Potency (CP194) | Potency (CP201) | Potency (CP203) | Potency (CP211) | Potency (CP215) | Potency (CP217) | Potency (CP237) | Potency (CP238) | Potency (CP247) | Potency (CP250) | Potency (CP252) | Potency (CP256)
